# Measurements reported in PMC9838217, “Structure of SALL4 zinc finger domain reveals link between AT-rich DNA binding and Okihiro syndrome”.
# Residue numbers refer to the chain shown, from its start.
# Assays:
# Experiment in all cases: HT-SELEX; high values mean tight binding
# Conditions in all cases: protein: recombinant; vector His6-GST; dsDNA, one strand shown
# SALL4 ZFC4 WT (HT-SELEX) = target: T1, SALL4 ZFC4 WT (HT-SELEX) (Mus musculus, UniProt Q8BX22 870-940)
# T1 sequence: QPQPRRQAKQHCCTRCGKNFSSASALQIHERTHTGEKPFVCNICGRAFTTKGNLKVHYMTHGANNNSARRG
# Method in brief: (§1)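 Binding signal is expressed as fold change in each canonical k-mer's read fraction over the initial random library. To obtain it, 1 µg of purified recombinant mouse SALL4 zinc finger cluster 4 (residues 870–940) was incubated for 10 min at room temperature with library DNA (1.5 µg first cycle, 200 ng later cycles) in 100 µl of 10 mM Tris–HCl pH 7.5, 50 mM NaCl, poly(dI-dC) and DTT. Ni2+ bead-captured complexes went through washing, PCR amplification and reselection for up to 6 cycles, in triplicate, before MiSeq sequencing and scanning for 6-mers.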
# [1] = target: T2, SALL4 ZFC4 R900W (HT-SELEX) (Mus musculus, UniProt Q8BX22 870-940, R900W)
# T2 sequence: T1 sequence with R31W
# Method in brief: as §1
# [2] = target: T3, SALL4 ZFC4 G921D (HT-SELEX) (Mus musculus, UniProt Q8BX22 870-940, G921D)
# T3 sequence: T1 sequence with G52D
# Method in brief: as §1
Sequence,binding signal (SALL4 ZFC4 WT (HT-SELEX)) [fold-change vs cycle 0],binding signal [1] [fold-change vs cycle 0],binding signal [2] [fold-change vs cycle 0]
CCATGA,0.874 ± 0.0255,0.938 ± 0.011,1.01 ± 0.0502
CTATAA,2.19 ± 0.104,1.95 ± 0.0822,1.74 ± 0.119
ACGTTC,0.7 ± 0.0339,0.844 ± 0.024,0.8714 ± 0.00795
ACCCGA,0.382 ± 0.00644,0.46 ± 0.0102,0.576 ± 0.0588
CGACAA,0.4483 ± 0.00206,0.523 ± 0.0149,0.653 ± 0.0169
CGTGAA,0.669 ± 0.0388,0.776 ± 0.0286,0.834 ± 0.041
AAAACC,0.956 ± 0.0539,1.05 ± 0.0465,1.1 ± 0.0332
CCAAAG,0.69 ± 0.0265,0.801 ± 0.0292,0.848 ± 0.0204
CGTTCC,0.389 ± 0.0208,0.468 ± 0.0134,0.546 ± 0.0299
ATTAGG,1.38 ± 0.0909,1.48 ± 0.0913,1.4 ± 0.0983
CTAACC,0.863 ± 0.0299,0.983 ± 0.0562,1.01 ± 0.0396
CCATAG,0.841 ± 0.0326,0.91 ± 0.0505,0.94 ± 0.039
CCTCCA,0.517 ± 0.0262,0.603 ± 0.0398,0.687 ± 0.0633
ACTTCT,1.44 ± 0.0317,1.64 ± 0.0808,1.45 ± 0.0874
CACATC,0.757 ± 0.0342,0.861 ± 0.0321,0.929 ± 0.0433
CTGTCC,0.398 ± 0.039,0.493 ± 0.0175,0.587 ± 0.0324
CAAGAA,1.26 ± 0.0324,1.43 ± 0.0703,1.35 ± 0.104
AGGTGA,0.887 ± 0.0607,0.987 ± 0.0758,1.04 ± 0.0735
GATCCC,0.519 ± 0.025,0.62 ± 0.0104,0.711 ± 0.017
ACCGTC,0.344 ± 0.0295,0.418 ± 0.0372,0.528 ± 0.0646
GGACTA,0.732 ± 0.0464,0.855 ± 0.0609,0.897 ± 0.0585
ATGGTA,1.45 ± 0.0382,1.48 ± 0.0495,1.4 ± 0.052
GATCCA,0.791 ± 0.0326,0.883 ± 0.0218,0.996 ± 0.0315
